Test results taken from PubChem BioAssay (NCATS).
Several values for one entry are separate records, joined by “and”; a condition that tells them apart may be missing. Equal values may be shown once. Results filed as inconclusive are left out. Activity calls are given as the source filed them. The call rests on the fitted dose curve; in most records, active means well fitted curve in the direction sought with a large enough effect; inconclusive means small, poorly fitted or top-dose-only effect, or another doubt; inactive means no such curve, though single readings can be large; an effect the other way counts as inactive or inconclusive.

Assays:
[1] = target: Cellular tumor antigen p53 (Homo sapiens) (UniProt P04637); assay: Primary qHTS for small molecule compounds that upregulate eGFP-tagged delta133p53alpha (in N-terminal) cells. (AID 2060322); settings: NCI-H358 eGFP-delta133p53alpha fluorescence, 24 h; activation: hits give high values;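 further: cells pre-induced with doxycycline then dosed without doxycycline; series mostly up to about 56 µM; 0% = DMSO vehicle and 100% = reference activator; nearly all actives have a fitted effect of over 75% in size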
Procedure, shortened: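 NCI-H358 cells pre-induced 24 h with 10 ng/ml doxycycline for eGFP-delta133p53alpha, plated dox-free and exposed 24 h at 37C to titrated compounds. Fixed, Hoechst-stained; gated GFP peak intensity by laser scanning cytometry, normalized to DMSO (0%) and 57.5 uM 5-azacytidine (100%).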

[2] = target: Aldehyde dehydrogenase, mitochondrial (Homo sapiens) (UniProt P05091); assay: qHTS for Inhibitors of the Aldehyde Dehydrogenase Family (ALDH2) Primary screen (AID 2061308);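 further: plate controls were vehicle for no effect and reference inhibitor for full effect; nearly all actives have a fitted effect of over 55% in size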
[3] = target: Retinaldehyde dehydrogenase 3 (Homo sapiens) (UniProt P47895); assay: qHTS for Inhibitors of the Aldehyde Dehydrogenase Family (ALDH1A3) Primary screen (AID 2061315);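 further: plate controls were DMSO vehicle for no effect and reference inhibitor for full effect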

Chain of Cellular tumor antigen p53 (Homo sapiens) (P04637 whole entry, looked up): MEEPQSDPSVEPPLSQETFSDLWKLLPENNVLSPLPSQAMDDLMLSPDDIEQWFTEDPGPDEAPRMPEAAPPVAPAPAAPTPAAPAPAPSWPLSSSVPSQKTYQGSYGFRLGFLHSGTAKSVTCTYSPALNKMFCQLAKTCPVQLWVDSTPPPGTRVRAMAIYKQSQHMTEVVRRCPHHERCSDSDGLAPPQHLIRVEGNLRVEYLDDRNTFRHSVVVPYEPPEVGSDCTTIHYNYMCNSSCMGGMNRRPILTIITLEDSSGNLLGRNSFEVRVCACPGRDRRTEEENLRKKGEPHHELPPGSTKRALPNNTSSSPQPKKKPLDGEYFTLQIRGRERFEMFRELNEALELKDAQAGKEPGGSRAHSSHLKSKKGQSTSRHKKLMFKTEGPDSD

COC1CCCC/C(C)=C/C2C=C(C)C(C)C3C(CC(C)C)NC(=O)C23C(=O)C1 (configuration not stated)
inactive: activation [1] -5.34% | Potency [2] | Potency [3]

COc1cc(/C=C/C(=O)O)ccc1O[C@@H]1O[C@H](CO)[C@@H](O)[C@H](O)[C@H]1O[C@@H]1OC[C@](O)(CO)[C@H]1O
inactive: activation [1] -13% | Potency [2] | Potency [3]

C=CCC/C=C/C#CCCCCCCCC[C@H]1C(=O)O[C@H](C)[C@@H]1O
inactive: activation [1] 8.4% | Potency [2] | Potency [3]

CC1(C)[C@@H](O[C@H]2O[C@H](C(=O)O)[C@@H](O)[C@H](O)[C@H]2O[C@@H]2O[C@H](C(=O)O)[C@@H](O)[C@H](O)[C@H]2O)CC[C@]2(C)[C@H]3C(=O)C=C4[C@@H]5C[C@@](C)(C(=O)O)CC[C@]5(C)CC[C@@]4(C)[C@]3(C)CC[C@@H]12
inactive: activation [1] -7.67% | Potency [2] | Potency [3]

C[C@H]1CC[C@@H]2N(C1)C[C@@H]1[C@H]([C@@H](O)[C@H](O)[C@]3(O)[C@H]1C[C@@]14OC5(O)[C@@H](C[C@@H](O)[C@@H]31)[C@]4(C)CC[C@@H]5O)[C@]2(C)O
inactive: activation [1] 0% | Potency [2] | Potency [3]

COC(=O)C1=CO[C@@H](O[C@@H]2O[C@H](CO)[C@@H](O)[C@H](O)[C@H]2O)[C@@H]2C(CO)=CC[C@]12O
inactive: activation [1] 1.79% | Potency [2] | Potency [3]

C=C(C(=O)O)C1CC(OC(=O)CC(C)CC)C2(C)CCCC(=C)C2C1 (configuration not stated)
inactive: activation [1] -13% | Potency [2] | Potency [3]

CC(C)S(=O)(=O)NC[C@H](C)c1ccc(NC(=O)c2cc(F)cc(F)c2)cc1
inactive: activation [1] -15% | Potency [2] | Potency [3]

COc1cc(/C=C/c2ccccc2)c(C(=O)O)c(O)c1CC=C(C)C
inactive: activation [1] -9.82% | Potency [2] | Potency [3]

COC(=O)[C@]1(C)CCC[C@@]2(C)[C@@H]3CC[C@@H]4C[C@@]3(CC[C@@H]21)C[C@H]4C(=O)O
inactive: activation [1] -17.6% | Potency [2] | Potency [3]

Cc1cccc(Nc2cc(Cl)nc(SCC(=O)O)n2)c1C
inactive: activation [1] 23.4% and 14.3% | Potency [2] | Potency [3]

CC1CCC2(CO)C(C(=O)O)=CCCC2C1(C)CCc1ccoc1 (configuration not stated)
inactive: activation [1] 14.3% | Potency [2] | Potency [3]

COC(=O)c1ccccc1O[C@@H]1O[C@H](CO)[C@@H](O)[C@H](O)[C@H]1O[C@@H]1O[C@@H](C)[C@H](O)[C@@H](O)[C@H]1O
inactive: activation [1] -10.7% | Potency [2] | Potency [3]

C/C=C(\C)C(=O)OCC1OC(OC2OC(COC(=O)/C(C)=C/C)C(OC3OC(CO)C(OC(=O)/C(C)=C/C)C(OC(=O)/C(C)=C/C)C3O)C(O)C2O)C(O)C(O)C1OC1OC(CO)C(OC(=O)/C(C)=C/C)C(OC(=O)/C(C)=C/C)C1O (configuration not stated)
inactive: activation [1] -19.8% | Potency [2] | Potency [3]

CCC1OC(=O)C(C)CC(C)C(=O)/C(C)=C/C(C)C(=O)/C=C/C1(C)O (configuration not stated)
inactive: activation [1] 3.05% | Potency [2] | Potency [3]

CCC(CC)Nc1nc(C)c(-c2ccc(OC(F)(F)F)cc2OC)nc1OC
inactive: activation [1] -3.57% | Potency [2] | Potency [3]

CC(=O)OC[C@]12[C@H](OC(C)=O)C(=O)[C@@H]3[C@@H](O)[C@@]14O[C@@]3(C)COC(=O)c1cccnc1[C@@H](C)[C@H](C)C(=O)O[C@@H]([C@H](O)[C@@H]2OC(C)=O)[C@]4(C)O
inactive: activation [1] -8.04% | Potency [2] | Potency [3]

CN=C(N)NCCCCC/C=C(/C)CC(C)C1OC(=O)C(C)C(O)/C=C/C(C)C(O)CC(O)C(C)C(O)CCC(C)C(O)CC2(O)OC(CC(OC(=O)CC(=O)O)CC(O)CC(O)C(C)C(O)/C(C)=C/CCC1C)CC(O)C2O (configuration not stated)
inactive: activation [1] -19.1% | Potency [2] | Potency [3]

CC1=CC(=O)[C@H]2C(C)(C)CCC[C@]2(C)[C@@]1(O)CO
inactive: activation [1] -29% | Potency [2] | Potency [3]

Cc1cc(-c2ncc(-c3cccnc3)cc2/C=C/c2ccccc2)cnc1-c1cccnc1
inactive: activation [1] 15.7% | Potency [2] | Potency [3]

CC(C)c1cc2c(c(O)c1O[C@@H]1O[C@H](CO)[C@@H](O)[C@H](O)[C@H]1O)CC1(O)CCC(O)C(C)(C)C1CC2 (some centres not stated)
inactive: activation [1] -22.1% | Potency [2] | Potency [3]

COC1=CC(=O)C[C@@H](C)[C@]12Oc1cc(OC)cc(OC)c1C2=O
inactive: activation [1] 4.58% | Potency [2] | Potency [3]

O=C(/C=C/c1ccc(O)cc1)O[C@H]1[C@H](OC2CCCCC2O)O[C@H](CO)[C@@H](O)[C@@H]1O (some centres not stated)
inactive: activation [1] -11.5% | Potency [2] | Potency [3]

COc1ccc(C2(O)CCC(N3CC[C@@H](NC(=O)CNC(=O)c4cccc(C(F)(F)F)c4)C3)CC2)cn1 (some centres not stated)
inactive: activation [1] 19.6% | Potency [2] | Potency [3]
